The record followed here is PMC7862700, “An all-to-all approach to the identification of sequence-specific readers for epigenetic DNA modifications on cytosine”.

What all share (assay): DAPPL (digital affinity profiling via proximity ligation, sequencing); 10 mM Tris-HCl pH 7.5, 50 mM NaCl, 1 mM DTT, 4% glycerol, room temperature, 30 min; GST-TFs on glutathione beads, 16-mer random dsDNA library, 0.1% formaldehyde crosslink after washing; high values mean tight binding
The target in assay [1] is T1, FEV (Homo sapiens, UniProt Q99581 1-238).
T1 sequence: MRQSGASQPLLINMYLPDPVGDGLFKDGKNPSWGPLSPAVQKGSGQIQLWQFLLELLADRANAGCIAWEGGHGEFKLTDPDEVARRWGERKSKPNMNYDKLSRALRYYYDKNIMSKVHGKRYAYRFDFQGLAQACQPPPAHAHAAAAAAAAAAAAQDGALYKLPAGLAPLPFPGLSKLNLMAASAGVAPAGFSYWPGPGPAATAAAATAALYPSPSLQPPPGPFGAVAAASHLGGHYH
The conditions noted are these: protein: recombinant; tags: N-terminal GST; dsDNA, one strand shown. The gist of the method:
(§1)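 Binding signal is defined as a hexamer's read frequency for one factor over its frequency for the tag-only sample. To obtain reads, GST-fused human transcription factors were expressed in yeast, captured on glutathione beads, barcoded with DNA and pooled with that sample. Pools met 200 nmole of a 16-mer random double-stranded DNA library in Tris/NaCl/DTT/glycerol buffer for 30 min at room temperature before washing, 0.1% formaldehyde crosslinking, proximity ligation (BsaI/T4 ligase, 1 h, 37 °C), PCR and Illumina NextSeq500 sequencing.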

Assay [2] concerns the target ETV5 (Homo sapiens, UniProt P41161 1-510). The conditions noted are these: protein: recombinant; tags: N-terminal GST; dsDNA, one strand shown. The method, boiled down:
as §1

Assay [3] addresses HSF1 (Homo sapiens, UniProt Q00613 1-529). The conditions noted are these: protein: recombinant; tags: N-terminal GST; chain copies: 3; dsDNA, one strand shown. The gist of the method: as §1
The target of assay [4] is T2, SPIC (Homo sapiens, UniProt Q8N5J4 1-248).
T2 sequence: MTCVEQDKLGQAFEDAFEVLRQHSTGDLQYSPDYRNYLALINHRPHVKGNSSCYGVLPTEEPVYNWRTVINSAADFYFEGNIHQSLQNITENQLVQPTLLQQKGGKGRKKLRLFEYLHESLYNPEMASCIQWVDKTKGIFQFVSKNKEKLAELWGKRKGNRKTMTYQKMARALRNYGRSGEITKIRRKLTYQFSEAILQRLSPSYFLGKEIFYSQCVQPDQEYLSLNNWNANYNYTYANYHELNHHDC
Particulars: protein: recombinant; tags: N-terminal GST; dsDNA, one strand shown. The gist of the method: as §1

The target in assay [5] is ELF4 (Homo sapiens, UniProt Q99607 1-663). The conditions noted are these: protein: recombinant; tags: N-terminal GST; dsDNA, one strand shown. The gist of the method:
as §1

The target in assay [6] is T3, ELK4 (Homo sapiens, UniProt P28324-2 1-405).
T3 sequence: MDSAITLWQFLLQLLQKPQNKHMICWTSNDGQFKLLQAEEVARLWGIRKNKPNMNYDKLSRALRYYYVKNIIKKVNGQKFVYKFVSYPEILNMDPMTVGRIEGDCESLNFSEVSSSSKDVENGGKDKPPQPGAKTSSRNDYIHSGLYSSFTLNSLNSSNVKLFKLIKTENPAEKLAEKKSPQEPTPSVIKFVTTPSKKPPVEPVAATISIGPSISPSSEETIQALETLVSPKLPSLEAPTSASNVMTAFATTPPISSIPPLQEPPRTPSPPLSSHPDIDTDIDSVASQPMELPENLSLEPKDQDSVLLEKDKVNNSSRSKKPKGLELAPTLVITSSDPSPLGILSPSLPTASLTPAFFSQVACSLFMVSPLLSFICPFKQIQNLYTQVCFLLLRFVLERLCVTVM
The conditions noted are these: protein: recombinant; tags: N-terminal GST; dsDNA, one strand shown. The method, boiled down: as §1

Assay [7] addresses T4, ETV2 (Homo sapiens, UniProt O00321 1-342).
T4 sequence: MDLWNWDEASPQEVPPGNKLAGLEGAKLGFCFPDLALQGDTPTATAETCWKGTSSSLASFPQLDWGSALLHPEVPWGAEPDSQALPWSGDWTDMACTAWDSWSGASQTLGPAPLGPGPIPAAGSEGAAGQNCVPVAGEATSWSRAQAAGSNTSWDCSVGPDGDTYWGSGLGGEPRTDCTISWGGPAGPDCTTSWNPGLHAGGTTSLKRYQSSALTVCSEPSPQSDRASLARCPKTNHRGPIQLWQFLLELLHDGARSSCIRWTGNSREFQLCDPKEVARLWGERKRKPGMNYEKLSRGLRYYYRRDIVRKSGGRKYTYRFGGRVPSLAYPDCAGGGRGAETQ
Particulars: protein: recombinant; tags: N-terminal GST; dsDNA, one strand shown. The method, boiled down:
as §1

The target of assay [8] is T5, ELF3 (Homo sapiens, UniProt P78545 1-371).
T5 sequence: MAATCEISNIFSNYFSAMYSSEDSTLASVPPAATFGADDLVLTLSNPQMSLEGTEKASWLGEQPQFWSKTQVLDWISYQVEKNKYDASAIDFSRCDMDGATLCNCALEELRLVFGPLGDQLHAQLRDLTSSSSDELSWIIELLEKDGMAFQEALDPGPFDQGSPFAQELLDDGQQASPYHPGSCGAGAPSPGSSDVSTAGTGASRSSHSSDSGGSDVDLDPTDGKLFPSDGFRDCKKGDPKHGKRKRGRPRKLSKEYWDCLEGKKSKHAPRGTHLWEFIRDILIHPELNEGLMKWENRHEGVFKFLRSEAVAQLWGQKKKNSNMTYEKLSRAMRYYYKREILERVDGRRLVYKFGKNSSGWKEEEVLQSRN
Particulars: protein: recombinant; tags: N-terminal GST; dsDNA, one strand shown. The method, boiled down:
as §1

Assay [9] concerns the target CRX (Homo sapiens, UniProt O43186 1-299). Particulars: protein: recombinant; tags: N-terminal GST; dsDNA, one strand shown. The gist of the method: as §1
For assay [10], the target named is ETV1 (Homo sapiens, UniProt P50549 1-477). Particulars: protein: recombinant; tags: N-terminal GST; dsDNA, one strand shown. The method, boiled down:
as §1

For assay [11], the target named is T6, ERF (Homo sapiens, UniProt P50548 1-548).
T6 sequence: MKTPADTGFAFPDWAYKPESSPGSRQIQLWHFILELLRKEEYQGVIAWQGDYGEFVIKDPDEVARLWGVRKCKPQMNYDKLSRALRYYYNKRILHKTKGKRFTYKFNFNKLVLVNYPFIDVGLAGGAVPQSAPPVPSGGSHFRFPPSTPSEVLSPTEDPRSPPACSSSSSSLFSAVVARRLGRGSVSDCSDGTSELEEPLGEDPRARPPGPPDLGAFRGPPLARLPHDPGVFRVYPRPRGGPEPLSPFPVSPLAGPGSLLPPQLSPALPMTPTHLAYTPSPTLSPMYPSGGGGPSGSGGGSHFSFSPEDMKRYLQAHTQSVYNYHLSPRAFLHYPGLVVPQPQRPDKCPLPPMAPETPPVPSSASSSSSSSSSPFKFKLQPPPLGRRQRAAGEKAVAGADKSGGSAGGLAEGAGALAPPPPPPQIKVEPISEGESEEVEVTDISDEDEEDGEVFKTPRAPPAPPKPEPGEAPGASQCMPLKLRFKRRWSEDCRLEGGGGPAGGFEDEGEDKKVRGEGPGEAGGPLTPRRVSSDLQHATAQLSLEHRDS
The conditions noted are these: protein: recombinant; tags: N-terminal GST; dsDNA, one strand shown. The gist of the method:
as §1

Assay [12] addresses T7, ETV3L (Homo sapiens, UniProt Q6ZN32 1-361).
T7 sequence: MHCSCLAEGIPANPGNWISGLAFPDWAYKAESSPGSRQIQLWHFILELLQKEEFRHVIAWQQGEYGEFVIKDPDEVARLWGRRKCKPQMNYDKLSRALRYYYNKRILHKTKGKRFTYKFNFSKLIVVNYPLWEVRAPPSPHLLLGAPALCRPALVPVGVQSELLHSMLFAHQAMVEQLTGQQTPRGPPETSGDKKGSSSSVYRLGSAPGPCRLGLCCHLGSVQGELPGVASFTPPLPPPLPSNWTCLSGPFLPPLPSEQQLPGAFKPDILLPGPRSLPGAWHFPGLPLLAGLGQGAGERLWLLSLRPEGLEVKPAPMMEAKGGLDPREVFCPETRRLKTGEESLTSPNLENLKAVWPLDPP
The conditions noted are these: protein: recombinant; tags: N-terminal GST; dsDNA, one strand shown. The gist of the method:
as §1

Assay [13] addresses T8, ETS2 (Homo sapiens, UniProt P15036 1-469).
T8 sequence: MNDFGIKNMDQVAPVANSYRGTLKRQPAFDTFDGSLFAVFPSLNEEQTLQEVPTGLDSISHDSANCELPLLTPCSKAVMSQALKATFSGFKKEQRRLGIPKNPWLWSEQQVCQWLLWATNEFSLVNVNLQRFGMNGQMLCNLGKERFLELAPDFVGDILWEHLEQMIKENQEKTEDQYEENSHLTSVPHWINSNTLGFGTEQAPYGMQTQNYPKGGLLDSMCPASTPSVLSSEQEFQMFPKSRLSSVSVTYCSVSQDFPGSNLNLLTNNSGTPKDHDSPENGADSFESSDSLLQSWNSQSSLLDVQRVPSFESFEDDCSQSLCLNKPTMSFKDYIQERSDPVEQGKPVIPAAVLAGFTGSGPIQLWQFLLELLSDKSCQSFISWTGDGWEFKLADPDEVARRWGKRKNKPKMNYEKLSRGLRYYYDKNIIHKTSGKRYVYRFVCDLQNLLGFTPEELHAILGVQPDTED
Particulars: protein: recombinant; tags: N-terminal GST; dsDNA, one strand shown. The method, boiled down:
as §1

The target of assay [14] is T9, SPDEF (Homo sapiens, UniProt O95238 1-335).
T9 sequence: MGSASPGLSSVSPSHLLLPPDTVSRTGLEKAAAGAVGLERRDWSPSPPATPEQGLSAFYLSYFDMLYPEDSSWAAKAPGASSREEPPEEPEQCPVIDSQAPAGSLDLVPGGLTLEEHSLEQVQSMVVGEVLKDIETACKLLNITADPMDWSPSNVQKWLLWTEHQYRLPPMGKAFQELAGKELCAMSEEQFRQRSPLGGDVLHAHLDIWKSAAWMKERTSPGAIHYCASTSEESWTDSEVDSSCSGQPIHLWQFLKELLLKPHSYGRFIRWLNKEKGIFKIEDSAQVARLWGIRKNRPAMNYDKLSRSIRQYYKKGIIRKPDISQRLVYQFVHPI
The conditions noted are these: protein: recombinant; tags: N-terminal GST; dsDNA, one strand shown. The gist of the method:
as §1

For assay [15], the target named is T10, ETV7 (Homo sapiens, UniProt Q9Y603 1-341).
T10 sequence: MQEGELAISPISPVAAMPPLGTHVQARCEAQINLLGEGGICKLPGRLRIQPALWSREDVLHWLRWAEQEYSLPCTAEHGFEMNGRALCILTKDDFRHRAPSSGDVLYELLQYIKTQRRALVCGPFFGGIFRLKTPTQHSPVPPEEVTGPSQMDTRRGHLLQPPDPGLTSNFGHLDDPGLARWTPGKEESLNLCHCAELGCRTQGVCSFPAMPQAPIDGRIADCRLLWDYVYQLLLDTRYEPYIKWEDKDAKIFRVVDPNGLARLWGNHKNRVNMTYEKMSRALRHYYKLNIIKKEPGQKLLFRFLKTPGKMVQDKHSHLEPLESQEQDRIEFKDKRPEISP
Particulars: protein: recombinant; tags: N-terminal GST; dsDNA, one strand shown. The gist of the method:
as §1

Assay [16] concerns the target T11, ELF5 (Homo sapiens, UniProt Q9UKW6-2 1-255).
T11 sequence: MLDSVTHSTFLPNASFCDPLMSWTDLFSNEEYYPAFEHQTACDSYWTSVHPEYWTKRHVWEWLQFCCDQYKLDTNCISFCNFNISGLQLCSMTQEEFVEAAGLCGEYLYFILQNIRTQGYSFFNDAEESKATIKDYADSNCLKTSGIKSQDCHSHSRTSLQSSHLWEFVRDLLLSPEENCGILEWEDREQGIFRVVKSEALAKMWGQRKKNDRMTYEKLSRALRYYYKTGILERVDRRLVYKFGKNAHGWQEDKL
The conditions noted are these: protein: recombinant; tags: N-terminal GST; dsDNA, one strand shown. The method, boiled down: as §1

For assay [17], the target named is T12, ETV3 (Homo sapiens, UniProt P41162-2 1-143).
T12 sequence: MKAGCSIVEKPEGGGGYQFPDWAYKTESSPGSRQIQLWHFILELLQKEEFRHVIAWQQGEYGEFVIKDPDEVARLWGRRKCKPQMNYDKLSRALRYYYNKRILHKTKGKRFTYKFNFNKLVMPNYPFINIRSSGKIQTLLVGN
Particulars: protein: recombinant; tags: N-terminal GST; dsDNA, one strand shown. The gist of the method:
as §1

Assay [18] has as its target ETV6 (Homo sapiens, UniProt P41212 1-452). Particulars: protein: recombinant; tags: N-terminal GST; dsDNA, one strand shown. The method, boiled down: as §1

Sequence of ETV1 (P50549 whole entry): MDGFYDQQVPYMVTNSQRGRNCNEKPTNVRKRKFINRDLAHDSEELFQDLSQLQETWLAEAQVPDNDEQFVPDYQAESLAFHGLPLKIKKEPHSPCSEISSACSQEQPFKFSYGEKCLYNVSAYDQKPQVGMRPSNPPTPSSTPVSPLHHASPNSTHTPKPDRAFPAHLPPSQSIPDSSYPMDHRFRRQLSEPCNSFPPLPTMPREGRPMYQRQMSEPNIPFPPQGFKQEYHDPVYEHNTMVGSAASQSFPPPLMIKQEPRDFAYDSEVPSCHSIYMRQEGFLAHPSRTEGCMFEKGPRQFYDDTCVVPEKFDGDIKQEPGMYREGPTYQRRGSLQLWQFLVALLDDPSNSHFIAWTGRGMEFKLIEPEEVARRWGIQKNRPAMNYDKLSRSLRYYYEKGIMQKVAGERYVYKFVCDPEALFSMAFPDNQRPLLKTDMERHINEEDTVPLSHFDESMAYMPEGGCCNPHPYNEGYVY
Sequence of ETV6 (P41212 whole entry): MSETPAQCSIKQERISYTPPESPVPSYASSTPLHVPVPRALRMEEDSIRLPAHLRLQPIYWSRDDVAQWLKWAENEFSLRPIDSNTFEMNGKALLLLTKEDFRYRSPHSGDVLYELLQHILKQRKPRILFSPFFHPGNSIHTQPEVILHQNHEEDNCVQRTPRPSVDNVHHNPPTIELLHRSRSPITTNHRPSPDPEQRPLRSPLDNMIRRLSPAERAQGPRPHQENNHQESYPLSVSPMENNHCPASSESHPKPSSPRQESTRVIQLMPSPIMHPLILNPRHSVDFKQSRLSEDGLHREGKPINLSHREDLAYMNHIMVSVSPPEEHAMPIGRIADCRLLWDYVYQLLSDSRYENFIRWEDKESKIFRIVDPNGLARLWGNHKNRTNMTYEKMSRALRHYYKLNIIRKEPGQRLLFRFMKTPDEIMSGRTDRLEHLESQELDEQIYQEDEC
Sequence of HSF1 (Q00613 whole entry): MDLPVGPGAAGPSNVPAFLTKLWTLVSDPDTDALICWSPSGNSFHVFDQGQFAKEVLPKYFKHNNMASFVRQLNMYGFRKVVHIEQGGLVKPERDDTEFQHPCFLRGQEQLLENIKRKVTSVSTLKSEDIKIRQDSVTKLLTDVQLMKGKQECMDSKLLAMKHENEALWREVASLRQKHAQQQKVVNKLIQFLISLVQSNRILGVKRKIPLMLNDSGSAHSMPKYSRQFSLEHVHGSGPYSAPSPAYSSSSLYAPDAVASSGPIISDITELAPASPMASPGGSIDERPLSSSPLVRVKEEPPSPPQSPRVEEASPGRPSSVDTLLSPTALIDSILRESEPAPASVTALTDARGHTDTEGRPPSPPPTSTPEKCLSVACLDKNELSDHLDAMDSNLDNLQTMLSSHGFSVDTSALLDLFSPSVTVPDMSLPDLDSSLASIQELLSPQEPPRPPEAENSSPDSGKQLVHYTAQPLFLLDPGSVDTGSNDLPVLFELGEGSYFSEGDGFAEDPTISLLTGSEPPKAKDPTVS
Sequence of ETV5 (P41161 whole entry): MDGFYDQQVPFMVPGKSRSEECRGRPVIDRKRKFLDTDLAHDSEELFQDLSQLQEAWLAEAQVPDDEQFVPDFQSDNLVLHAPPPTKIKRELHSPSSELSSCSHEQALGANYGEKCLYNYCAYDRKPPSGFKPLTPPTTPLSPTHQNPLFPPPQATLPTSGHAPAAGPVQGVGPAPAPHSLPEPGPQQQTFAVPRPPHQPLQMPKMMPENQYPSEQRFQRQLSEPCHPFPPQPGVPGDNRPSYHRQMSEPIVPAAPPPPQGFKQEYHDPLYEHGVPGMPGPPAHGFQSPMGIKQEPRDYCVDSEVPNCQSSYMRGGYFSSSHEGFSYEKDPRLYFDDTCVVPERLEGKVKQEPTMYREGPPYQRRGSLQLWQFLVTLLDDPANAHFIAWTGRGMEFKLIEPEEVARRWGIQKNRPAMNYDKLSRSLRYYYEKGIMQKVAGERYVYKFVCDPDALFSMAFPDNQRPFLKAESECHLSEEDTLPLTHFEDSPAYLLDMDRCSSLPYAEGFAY
Sequence of CRX (O43186 whole entry): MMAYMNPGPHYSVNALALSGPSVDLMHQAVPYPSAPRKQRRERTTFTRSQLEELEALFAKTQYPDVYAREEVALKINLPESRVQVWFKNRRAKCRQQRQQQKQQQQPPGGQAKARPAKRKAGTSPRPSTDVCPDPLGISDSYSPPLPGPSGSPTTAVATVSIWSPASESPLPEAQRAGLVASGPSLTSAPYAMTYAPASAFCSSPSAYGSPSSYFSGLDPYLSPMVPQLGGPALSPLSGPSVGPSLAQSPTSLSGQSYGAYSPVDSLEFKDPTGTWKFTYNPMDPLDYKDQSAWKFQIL
Sequence of ELF4 (Q99607 whole entry): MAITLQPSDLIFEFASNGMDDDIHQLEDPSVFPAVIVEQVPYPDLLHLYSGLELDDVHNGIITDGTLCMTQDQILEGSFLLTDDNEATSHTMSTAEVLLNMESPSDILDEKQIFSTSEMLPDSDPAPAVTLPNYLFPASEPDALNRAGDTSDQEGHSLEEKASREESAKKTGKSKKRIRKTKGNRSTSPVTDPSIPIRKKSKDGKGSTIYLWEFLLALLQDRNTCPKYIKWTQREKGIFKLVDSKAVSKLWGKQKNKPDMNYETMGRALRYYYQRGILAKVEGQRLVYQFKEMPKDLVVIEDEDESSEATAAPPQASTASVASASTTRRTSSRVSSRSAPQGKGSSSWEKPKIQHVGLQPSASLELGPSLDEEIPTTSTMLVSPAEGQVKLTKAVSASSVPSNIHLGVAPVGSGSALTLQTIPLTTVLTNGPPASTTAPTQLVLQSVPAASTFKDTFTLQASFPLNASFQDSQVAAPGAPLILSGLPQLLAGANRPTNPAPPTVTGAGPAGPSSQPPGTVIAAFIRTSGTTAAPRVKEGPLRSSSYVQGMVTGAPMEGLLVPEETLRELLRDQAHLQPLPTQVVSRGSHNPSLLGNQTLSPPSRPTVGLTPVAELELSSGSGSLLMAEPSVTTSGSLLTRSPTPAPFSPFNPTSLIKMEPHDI

Consider TTTGTT, for which the binding signal in [1] is 1.19 fold enrichment (6-mer frequency, TF over GST control); in assay [2], 1.25 fold enrichment (6-mer frequency, TF over GST control); in [3], 1.3 fold enrichment (6-mer frequency, TF over GST control); in assay [4], 1.29 fold enrichment (6-mer frequency, TF over GST control); in assay [5], 1.3 fold enrichment (6-mer frequency, TF over GST control); in assay [6] it was 1.46 fold enrichment (6-mer frequency, TF over GST control). In addition, the binding signal in assay [7] is 1.33 fold enrichment (6-mer frequency, TF over GST control); in assay [8] it was 1.35 fold enrichment (6-mer frequency, TF over GST control); in assay [9], 1.46 fold enrichment (6-mer frequency, TF over GST control); in assay [10], 1.25 fold enrichment (6-mer frequency, TF over GST control); in assay [11], 1.29 fold enrichment (6-mer frequency, TF over GST control); in assay [12], 1.27 fold enrichment (6-mer frequency, TF over GST control). Further, the binding signal in assay [13] was 1.26 fold enrichment (6-mer frequency, TF over GST control); in assay [14], 1.33 fold enrichment (6-mer frequency, TF over GST control); in assay [15] it was 1.18 fold enrichment (6-mer frequency, TF over GST control); in assay [16], 1.27 fold enrichment (6-mer frequency, TF over GST control); in [17] it was 1.34 fold enrichment (6-mer frequency, TF over GST control); in [18], 1.34 fold enrichment (6-mer frequency, TF over GST control).
